Experimental data from the supplement of paper PMC8728848.
The entries come from a sample that favours the strongest signals as a whole.

Columns and labels:
Test in all cases: glycan array binding signal (z-score within array); higher = stronger binding
Conditions in all cases: glycan notation: IUPAC condensed, linker removed; mutation: R74S
[1] = target: Fuc(a1-2)Gal(b1-3)GlcNAc(b1-3)[Neu5Ac(a2-6)Gal(b1-4)GlcNAc(b1-6)]Gal(b1-4)Glc
How it was run: (§1)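 Glycan array data were curated from 3228 arrays in the Consortium for Functional Glycomics database and kept only where the protein sequence was available. Glycan names were converted to IUPAC-condensed notation, and columns mapping to the same glycan were averaged. The binding signal is a within-array Z-score, averaged across arrays of the same protein sequence at different concentrations or buffers and across linkers. Negative Z-scores can be read as non-binding.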

[2] = target: Fuc(a1-2)Gal(b1-4)GlcNAc
How it was run: as §1

[3] = target: Fuc(a1-2)Gal(b1-4)GlcNAc(b1-2)Man(a1-3)[Fuc(a1-2)Gal(b1-4)GlcNAc(b1-2)Man(a1-6)]Man(b1-4)GlcNAc(b1-4)[Fuc(a1-6)]GlcNAc
How it was run: as §1

[4] = target: Fuc(a1-2)Gal(b1-4)GlcNAc(b1-3)Gal(b1-4)GlcNAc(b1-2)Man(a1-3)[Fuc(a1-2)Gal(b1-4)GlcNAc(b1-3)Gal(b1-4)GlcNAc(b1-2)Man(a1-6)]Man(b1-4)GlcNAc(b1-4)GlcNAc
How it was run: as §1

[5] = target: Fuc(a1-2)Gal(b1-4)GlcNAc(b1-6)GalNAc
How it was run: as §1

[6] = target: Fuc(a1-2)Gal(b1-4)[Fuc(a1-3)]GlcNAc(b1-3)Gal(b1-4)[Fuc(a1-3)]GlcNAc(b1-3)Gal(b1-4)[Fuc(a1-3)]GlcNAc
How it was run: as §1

[7] = target: Fuc(a1-2)Gal6S(b1-4)Glc6S
How it was run: as §1

[8] = target: Fuc(a1-2)[Gal(a1-3)]Gal(b1-3)GlcNAc(b1-6)GalNAc
How it was run: as §1

[9] = target: Fuc(a1-2)[Gal(a1-3)]Gal(b1-4)GlcNAc
How it was run: as §1

[10] = target: Fuc(a1-2)[GalNAc(a1-3)]Gal(b1-3)GlcNAc(b1-2)Man(a1-3)[Fuc(a1-2)[GalNAc(a1-3)]Gal(b1-3)GlcNAc(b1-2)Man(a1-6)]Man(b1-4)GlcNAc(b1-4)GlcNAc
How it was run: as §1

[11] = target: Fuc(a1-2)[GalNAc(a1-3)]Gal(b1-4)GlcNAc(b1-3)Gal(b1-4)GlcNAc(b1-3)Gal(b1-4)GlcNAc
How it was run: as §1

[12] = target: Fuc(a1-3)[Gal(b1-4)]GlcNAc(b1-6)[Gal(b1-3)GlcNAc(b1-3)]Gal(b1-4)Glc
How it was run: as §1

[13] = target: Gal(a1-3)Gal(b1-4)Glc
How it was run: as §1

[14] = target: Gal(a1-4)Gal(b1-3)GlcNAc(b1-2)Man(a1-3)[Gal(a1-4)Gal(b1-3)GlcNAc(b1-2)Man(a1-6)]Man(b1-4)GlcNAc(b1-4)GlcNAc
How it was run: as §1

[15] = target: Gal(b1-3)Gal(b1-4)GlcNAc
How it was run: as §1

[16] = target: Gal(b1-3)GalNAc
How it was run: as §1

[17] = target: Gal(b1-3)GlcNAc(b1-2)Man(a1-3)[Gal(b1-3)GlcNAc(b1-2)Man(a1-6)]Man(b1-4)GlcNAc(b1-4)[Fuc(a1-6)]GlcNAc
How it was run: as §1

[18] = target: Gal(b1-3)GlcNAc6S
How it was run: as §1

[19] = target: Gal(b1-3)[Fuc(a1-4)]GlcNAc(b1-6)GalNAc
How it was run: as §1

[20] = target: Gal(b1-3)[Neu5Ac(a2-6)]GlcNAc(b1-4)Gal(b1-4)Glc
How it was run: as §1

[21] = target: Gal(b1-4)GalNAc(a1-3)[Fuc(a1-2)]Gal(b1-4)GlcNAc
How it was run: as §1

[22] = target: Gal(b1-4)GlcNAc(b1-3)Gal(b1-4)GlcNAc(b1-2)Man(a1-3)[Gal(b1-4)GlcNAc(b1-3)Gal(b1-4)GlcNAc(b1-2)Man(a1-6)]Man(b1-4)GlcNAc(b1-4)GlcNAc
How it was run: as §1

[23] = target: Gal(b1-4)GlcNAc(b1-3)Gal(b1-4)GlcNAc(b1-2)[Gal(b1-4)GlcNAc(b1-3)Gal(b1-4)GlcNAc(b1-6)]Man(a1-6)[Gal(b1-4)GlcNAc(b1-3)Gal(b1-4)GlcNAc(b1-2)Man(a1-3)]Man(b1-4)GlcNAc(b1-4)GlcNAc
How it was run: as §1

[24] = target: Gal(b1-4)GlcNAc(b1-3)Gal(b1-4)GlcNAc(b1-3)Gal(b1-4)GlcNAc(b1-2)[Gal(b1-4)GlcNAc(b1-3)Gal(b1-4)GlcNAc(b1-3)Gal(b1-4)GlcNAc(b1-6)]Man(a1-6)[Gal(b1-4)GlcNAc(b1-3)Gal(b1-4)GlcNAc(b1-3)Gal(b1-4)GlcNAc(b1-2)Man(a1-3)]Man(b1-4)GlcNAc(b1-4)[Fuc(a1-6)]GlcNAc
How it was run: as §1

[25] = target: Gal(b1-4)GlcNAc(b1-3)Gal(b1-4)GlcNAc(b1-3)Gal(b1-4)GlcNAc(b1-3)Gal(b1-4)GlcNAc(b1-2)Man(a1-3)[Gal(b1-4)GlcNAc(b1-3)Gal(b1-4)GlcNAc(b1-3)Gal(b1-4)GlcNAc(b1-3)Gal(b1-4)GlcNAc(b1-2)Man(a1-6)]Man(b1-4)GlcNAc(b1-4)GlcNAc
How it was run: as §1

B1: Gal 7 (Homo sapiens) (protein)
chain: MSNVPHKSSLPEGIRPGTVLRIRGLVPPNASRFHVNLLCGEEGGSDAALHFNPRLDTSEVVFNSKEGGSWGREESGPGVPFGRGQPFEVLIIASDDGFKAVVGDAQYHHFRHRLPLARVRLVEVGGDVQLDSVRIF
- glycan array binding signal (z-score) [1]: 0.022
- glycan array binding signal (z-score) [2]: -0.214
- glycan array binding signal (z-score) [3]: 1.07
- glycan array binding signal (z-score) [4]: 13.1
- glycan array binding signal (z-score) [5]: 0.439
- glycan array binding signal (z-score) [6]: 0.209
- glycan array binding signal (z-score) [7]: 0.38
- glycan array binding signal (z-score) [8]: -0.325
- glycan array binding signal (z-score) [9]: -0.56
- glycan array binding signal (z-score) [10]: -0.27
- glycan array binding signal (z-score) [11]: -0.239
- glycan array binding signal (z-score) [12]: 0.106
- glycan array binding signal (z-score) [13]: 0.28
- glycan array binding signal (z-score) [14]: -0.347
- glycan array binding signal (z-score) [15]: -0.425
- glycan array binding signal (z-score) [16]: -0.37
- glycan array binding signal (z-score) [17]: 0.404
- glycan array binding signal (z-score) [18]: -0.422
- glycan array binding signal (z-score) [19]: -0.149
- glycan array binding signal (z-score) [20]: -0.354
- glycan array binding signal (z-score) [21]: -0.282
- glycan array binding signal (z-score) [22]: 3.67
- glycan array binding signal (z-score) [23]: 1.49
- glycan array binding signal (z-score) [24]: 3.31
- glycan array binding signal (z-score) [25]: 5.53
